The record followed here is ChEMBL document CHEMBL1157539, “Thousands of chemical starting points for antimalarial lead identification” (Nature, 2010).

What all share (type): functional
Experiment [1] has as its system Plasmodium falciparum. Kind of experiment: GSK_TCMDC: Inhibition of Plasmodium falciparum 3D7 in whole red blood cells, using parasite LDH activity as an index of growth. Test compounds present at 2uM.
Experiment [2] has as its system Plasmodium falciparum. Briefly: GSK_TCMDC: Inhibition of Plasmodium falciparum Dd2 in whole red blood cells, using parasite LDH activity as an index of growth. Test compounds present at 2uM.
A further experiment relates to HepG2. Kind of experiment: GSK_TCMDC: Percent inhibition of human HepG2 cell line. Test compounds present at 10uM.

As to `O=C(N[C@H]1CCN(CCc2ccc(O[C@H]3CCNC3)c(F)c2)C1)c1ccc(Cl)c(Cl)c1.O=C(O)C(F)(F)F`, the results for the Inhibition with Plasmodium falciparum [1], in the experiment on Plasmodium falciparum [2] and with HepG2 were 95%, 23% and 39%, respectively.

With `Cc1cc(C(=O)NC2CCN(Cc3ccccc3)CC2)ccc1-c1nc2ccc(C(F)(F)F)cc2[nH]1`, the Inhibition (commonly the drop in the measured response relative to a control, in per cent) came out at 95% in the experiment with Plasmodium falciparum [1], 2% in the experiment with Plasmodium falciparum [2] and 19% in the experiment with HepG2.

For the molecule `Cc1cc(N2CCN(C)CC2)nc2ccc(NC(=O)Cc3cccc(C(F)(F)F)c3)cc12`, the Inhibition in the experiment on Plasmodium falciparum [1] is 99%; in the experiment with Plasmodium falciparum [2], 51%; in the experiment on HepG2 it was 26%.

Regarding `CC[C@H](C)CNC(=O)c1cccc(-c2ccc(CN3CCC(N4CCCC4)CC3)cc2)n1.O=C(O)C(F)(F)F`, the Inhibition turned out to be 100% with Plasmodium falciparum [1], 82% with Plasmodium falciparum [2] and 41% in the experiment on HepG2.

Regarding `CC(=O)Nc1ccc(C(=O)Nc2cccc(-c3ccc(-c4nc5ccccc5[nH]4)cc3)c2)cn1`, the figures for the Inhibition in the experiment on Plasmodium falciparum [1], with Plasmodium falciparum [2] and in the experiment with HepG2 were 100%, 93% and 12%, respectively.

Regarding `CC1CC(C)CN(S(=O)(=O)c2cc(C(=O)Nc3cccc([N+](=O)[O-])c3)ccc2Br)C1` (stereo unspecified), the Inhibition in the experiment on Plasmodium falciparum [1] stood at 100%; with Plasmodium falciparum [2], 68%; in the experiment with HepG2 it was 1%.

Turning to `O=c1cc(NCCC(CNCc2ccoc2)NCc2cc(Br)cc(Br)c2)[nH]c2ccccc12` (stereo unspecified), the values for the Inhibition in the experiment with Plasmodium falciparum [1], in the experiment with Plasmodium falciparum [2] and with HepG2 were 92%, 28% and 0%, respectively.

In the case of `CCN(CC)CCOc1ccc(C(O)(C#CC(O)(c2ccccc2)c2ccc(OCCN(CC)CC)cc2)c2ccccc2)cc1` (stereo unspecified), the Inhibition in the experiment with Plasmodium falciparum [1] is reported as 99%; in the experiment on Plasmodium falciparum [2], 99%; in the experiment with HepG2, 81%.

For the molecule `CC(C)(C)c1ccc2[nH]c(-c3ccc(C(=O)NCc4cccc(C(F)(F)F)c4)cc3)nc2c1`, the Inhibition in the experiment with Plasmodium falciparum [1] was found to be 98%; with Plasmodium falciparum [2], 26%; in the experiment on HepG2 it was 9%.

On to `COc1ccc(-c2ccc(NC(=O)c3ccc(F)cc3)cc2)cc1CNC(C)C.O=C(O)C(F)(F)F`, for which the Inhibition was found to be 97% with Plasmodium falciparum [1], 28% in the experiment with Plasmodium falciparum [2] and 24% in the experiment with HepG2.

`C=CCNC(=O)C(C)c1ccc2cc(OC)ccc2c1` (stereo unspecified): the Inhibition amounted to 92% in the experiment on Plasmodium falciparum [1], 90% with Plasmodium falciparum [2] and 4% in the experiment with HepG2.

With `O=C(Cn1c(CCc2cccc(F)c2F)nc(=O)c2ccccc21)N(Cc1ccc(-c2ccc(C(F)(F)F)cc2)cc1)C1CCN(C2=NCCS2)CC1.O=C(O)C(O)C(O)C(=O)O`, the figures for the Inhibition in the experiment on Plasmodium falciparum [1], in the experiment on Plasmodium falciparum [2] and in the experiment with HepG2 were 81%, 85% and 62%, respectively.

With `CCCC(C)N(Cc1ccc(C(C)(C)C)cc1)C(=O)c1cccc(OC)c1` (stereo unspecified), the results for the Inhibition in the experiment on Plasmodium falciparum [1], with Plasmodium falciparum [2] and in the experiment on HepG2 were 100%, 89% and 9%, respectively.

As to `O=C(O)C(F)(F)F.c1ccc2[nH]c(-c3ccc(-c4ccc(CNC5CC5)cc4)s3)nc2c1`, the Inhibition in the experiment with Plasmodium falciparum [1] is recorded as 91%; in the experiment with Plasmodium falciparum [2] it was 19%; with HepG2 it was 25%.

In the case of `Cc1ccc(C(=O)Cn2nc(-c3ccc(C)c(S(=O)(=O)N4CCCC4)c3)ccc2=O)cc1`, the Inhibition in the experiment with Plasmodium falciparum [1] came out at 94%; with Plasmodium falciparum [2], 70%; in the experiment on HepG2, 0%.

`Cc1ccccc1C1CCN(c2ccc(NC(=O)c3ccc(Cl)nc3)cc2)CC1.O=C(O)C(F)(F)F`: the figures for the Inhibition with Plasmodium falciparum [1], in the experiment with Plasmodium falciparum [2] and with HepG2 were 92%, 82% and 43%, respectively.

`Cc1cccc2nc(-c3cccc(-c4cccc(C(=O)NCc5nccn5C)c4)c3)[nH]c12`: the Inhibition with Plasmodium falciparum [1] amounted to 99%; with Plasmodium falciparum [2], 50%; in the experiment on HepG2, 22%.

Regarding `CCC1(CC)NC(N)=NC(=N)N1OCc1ccc(Cl)c(Cl)c1.Cl`, the Inhibition in the experiment on Plasmodium falciparum [1] is 94%; in the experiment on Plasmodium falciparum [2] it was 49%; with HepG2, 49%.

`Cc1cc(N)c2cc(NC(=O)/C=C/c3ccc([N+](=O)[O-])cc3)ccc2n1`: the Inhibition in the experiment with Plasmodium falciparum [1] is reported as 100%; in the experiment on Plasmodium falciparum [2], 80%; in the experiment on HepG2 it was 76%.

As for `O=C(O)C(F)(F)F.c1ccc(CCNCc2ccc(-c3cccc(CNc4ccc5ncccc5c4)c3)cc2)cc1`, the Inhibition was determined as 91% in the experiment on Plasmodium falciparum [1], 17% in the experiment on Plasmodium falciparum [2] and 30% in the experiment on HepG2.

With `CC(C)Cn1c(N)cc(=O)n(C)c1=O`, the Inhibition with Plasmodium falciparum [1] is listed as 100%; in the experiment with Plasmodium falciparum [2], 0%; with HepG2, 3%.

Take `CN(C)CCOc1ccc(-c2cc(-c3ccnc(N)n3)c(-c3ccc(Cl)c(O)c3)o2)cc1`: the Inhibition amounted to 100% with Plasmodium falciparum [1], 91% with Plasmodium falciparum [2] and 14% with HepG2.

For `Cl.O=C(/C=C/c1ccc(F)cc1)NC1CCC(CCN2CCc3ccc(-n4cccn4)cc3CC2)CC1` (stereo unspecified), the Inhibition in the experiment on Plasmodium falciparum [1] was 89%; in the experiment with Plasmodium falciparum [2], 16%; with HepG2 it was 23%.

In the case of `CC[C@H](NC(=O)c1c(CC2CCN(CC(C)=O)CC2)c(-c2ccccc2)nc2ccccc12)c1ccccc1`, the Inhibition with Plasmodium falciparum [1] came out at 97%; in the experiment with Plasmodium falciparum [2] it was 96%; in the experiment with HepG2 it was 7%.

For `O=C(Nc1cccc(C(F)(F)F)c1)NC1CCN(c2ccnc3cc(Cl)ccc23)CC1.O=C(O)C(F)(F)F`, the Inhibition was 100% with Plasmodium falciparum [1], 47% in the experiment on Plasmodium falciparum [2] and 13% in the experiment with HepG2.

On to `O=C(/C=C/c1ccc(Cl)c(Cl)c1)NC1CCC(CN2CCC(c3nc4cc(O)ccc4[nH]3)CC2)CC1` (stereo unspecified), for which the Inhibition with Plasmodium falciparum [1] amounted to 100%; in the experiment with Plasmodium falciparum [2] it was 84%; in the experiment with HepG2, 41%.

With `N#Cc1ccc(N2C[C@@H](OCc3ccccc3)C[C@H]2C(=O)NCCC(c2ccccc2)c2ccccc2)c2ccccc12`, the Inhibition turned out to be 93% in the experiment on Plasmodium falciparum [1], 96% in the experiment on Plasmodium falciparum [2] and 11% in the experiment with HepG2.
